# Reference: ChEMBL document CHEMBL1157539, “Thousands of chemical starting points for antimalarial lead identification” (Nature, 2010)
# Key:
# Type in all cases: functional
# [1] = system: Plasmodium falciparum; test: GSK_TCMDC: Inhibition of Plasmodium falciparum 3D7 in whole red blood cells, using parasite LDH activity as an index of growth. Test compounds present at 2uM
# [2] = system: Plasmodium falciparum; test: GSK_TCMDC: Inhibition of Plasmodium falciparum Dd2 in whole red blood cells, using parasite LDH activity as an index of growth. Test compounds present at 2uM
# [3] = system: HepG2; test: GSK_TCMDC: Percent inhibition of human HepG2 cell line. Test compounds present at 10uM.
Structure (SMILES),Inhibition [1],Inhibition [2],Inhibition [3]
N#Cc1cccc(NC(=O)Nc2ccc3c(c2)CN(Cc2c[nH]c4ncccc24)C3)c1,99%,12%,0%
Cc1cc(N(C)CCCN2CCCCC2)nc(Nc2ccc(Cl)cc2)n1.Cl,100%,82%,7%
O=c1cc(NC[C@H]2CCC[C@@H]2NC2CCCc3c2[nH]c2ccccc32)[nH]c2ccccc12 (stereo partly drawn),100%,25%,6%
COc1ccc(F)cc1-c1ccccc1CNC(=O)c1cnn(-c2ccc([N+](=O)[O-])cc2)c1C(F)(F)F,89%,75%,0%
C=CCn1c(SCc2c(C)noc2C)nc2scc(-c3cccs3)c2c1=O,88%,34%,13%
CCOc1ccc2[nH]c(C)cc(=NN=Cc3cccc(F)c3)c2c1,100%,23%,0%
Cc1cccc2nc(-c3ccc(-c4cccc(NC(=O)c5cnn6cccnc56)c4)cc3)[nH]c12,91%,29%,100%
Cc1cc(OCCCN2CCC(NS(=O)(=O)c3cccc(Br)c3)C2)c2ccccc2n1 (stereo not drawn),86%,40%,13%
CCCC(C)c1ccc(N2C(N)=NC(N)=NC2(C)C)cc1.Cl (stereo not drawn),90%,7%,51%
Cc1cc(N2CCN(C)CC2)nc2ccc(NC(=O)Cc3cccc(C(F)(F)F)c3)cc12,99%,51%,26%
O=C(C=Cc1ccc(Cl)c(Cl)c1)NCCCCCN1CCC(CCCNS(=O)(=O)c2ccc(F)cc2)CC1,93%,20%,52%
